From PubChem BioAssay
HT1080NT lethal: qHTS for induction of synthetic lethality in tumor cells producing 2HG: qHTS for the HT-1080-NT fibrosarcoma cell line; HT-1080-NT fibrosarcoma viability, CellTiter-Glo ATP luminescence, 48 h; Potency, µM (series often up to 46.1 µM), most hits filed as cytotoxic; hit rate 1.6% among 360,000; AID 686970, 2013;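 further: NT is the 2HG producing partner of a matched IDH1 knockdown line; nearly all actives have a fitted effect of over 55% in size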
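HT-1080-NT fibrosarcoma cells (2HG-overproducing), 750 cells/well in RPMI with 5% FBS, dosed after 2 h and incubated 48 h at 37C. CellTiter-Glo luminescence normalized to DMSO and no-cell wells; concentration-response curves fitted and classed.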
HT1080 IDH1KD tx: qHTS for induction of synthetic lethality in tumor cells producing 2HG: qHTS for the HT-1080-IDH1KD cell line; HT-1080 IDH1 knockdown viability, ATP luminescence, 48 h; Potency, µM (doses to about 46.1 µM), most hits filed as cytotoxic; hit rate 2% among 360,000
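Cytotoxicity counter-line: IDH1KD HT-1080, 48 h, CellTiter-Glo. Curves classed by r2, magnitude and activity.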
KB-3-1 cytotox: qHTS assay for MDR1-selective chemotherapeutics: Primary screen using the parental adenocarcinoma cell KB-3-1. KB-3-1 viability, CellTiter-Glo ATP luminescence, 72 h. hit rate 1.4% among 400,000. Potency, µM (series often up to 46.1 µM), hits mostly cytotoxic. AID 1347075, 2019; further: nearly all actives have a fitted effect of over 60% in size
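KB-3-1 parental drug-naive adenocarcinoma cells in DMEM/10% FBS, incubated 72 h at 37 C with pin-transferred compounds across a concentration series. Viability by CellTiter-Glo luminescence; concentration-response curves fitted after normalization.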
MCF10A rerep: A quantitative high throughput screen for small molecules that induce DNA re-replication in MCF 10a normal breast cells; MCF 10A DNA re-replication, Hoechst nuclear intensity, 48 h; Potency, µM (highest dose often 46.1 µM), usual class: activators; hit rate 2.9% among 350,000; AID 624296, 2012; further: nearly all actives have a fitted effect of over 50% in size
SW480 rereplic: A quantitative high throughput screen for small molecules that induce DNA re-replication in SW480 colon adenocarcinoma cells; SW480 DNA re-replication, Hoechst DNA content imaging, 48 h; Potency, µM (top dose mostly 46.1 µM), usual class: activators; hit rate 1.8% among 340,000; AID 624297, 2012; further: nearly all actives have a fitted effect of over 55% in size
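DNA re-replication was detected as more nuclei of elevated Hoechst intensity after 48 hr exposure to compound (23 nL pinned per well of 250 cells).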
KB-V1 cytotox: qHTS assay for MDR1-selective chemotherapeutics: Primary screen using the drug-selected MDR subline cells KB-V1; AID 1347076, 2019; KB-V1 MDR cells viability, CellTiter-Glo, 72 h; hit rate 3.4% among 400,000; Potency, µM (series often up to 46.1 µM), actives largely listed as cytotoxic; further: nearly all actives have a fitted effect of over 60% in size
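qHTS viability screen in drug-selected KB-V1 MDR cells: 72 h compound treatment at 37 degrees C, ATP luminescence end point.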
Numbers stand for hits; i = inactive; ? = inconclusive; nt = not tested or not shown; [ ] = another dose, or the depositor's remark. Sampled rows, rich in hits. Any-hit rate of the full collection: about 8%. The call rests on the fitted dose curve; in most records, active means well fitted curve in the direction sought with a large enough effect; inconclusive means small, poorly fitted or top-dose-only effect, or another doubt; inactive means no such curve, though single readings can be large; an effect the other way counts as inactive or inconclusive.

SMILES	HT1080NT lethal	HT1080 IDH1KD tx	KB-3-1 cytotox	MCF10A rerep	SW480 rereplic	KB-V1 cytotox
Cc1ccc(C)c(N2CCN(S(=O)(=O)c3ccc(C4CCCCC4)cc3)CC2)c1	nt	nt	i	nt	nt	i
CC1Sc2ccc(S(=O)(=O)N3CCC(C(=O)Nc4ccc(Cl)cc4)CC3)cc2NC1=O (configuration not stated)	21µM	?	?	?	i	?
OC(c1ccccc1)(c1nc(-c2cccc(C(F)(F)F)c2)cs1)C(F)(F)F (configuration not stated)	23.1µM	16.4µM	i	nt	nt	?
Cc1ccc(C(=O)CSc2nnc(CNc3ccc(C)cc3C)n2Cc2ccco2)cc1	?	?	?	?	i	?
CC(NC(=O)CCl)c1ccc(Cl)c(Cl)c1 (configuration not stated)	?	16.4µM	?	?	?	i
CCOC(=O)c1cnc(-n2nc(C)cc2C)nc1NC1CCCCC1	?	i	?	20.6µM	?	8.2µM
COc1cccc(-c2cnc(C(O)c3cccc(CN4CCCCC4)c3)[nH]2)c1 (configuration not stated)	i	i	i	nt	nt	i
Cc1ccccc1OCCn1c(=S)[nH]c2c(N)ncnc21	i	i	i	i	i	i
CCOC(=O)c1c(CSc2ccccc2)n(C)c2cc(Br)c(OCC(O)CNC(CO)(CO)CO)cc12 (configuration not stated)	i	i	?	21µM	?	i
CNC(=O)c1csc(-c2ccc(C)cc2)n1	i	i	i	i	i	?
Cc1nc2cc(-c3sccc3-n3cccc3)nn2c(C)c1C	i	i	i	?	i	16.4µM
CCN1CCN(c2ccc(S(=O)(=O)N3CCCCC3)cc2NC(=O)COc2ccc(F)cc2Cl)CC1	21µM	18µM	?	i	i	i
CCCCCCCCCC[n+]1ccc(/C=C/c2c[nH]c3ccccc23)cc1	nt	nt	5.2µM	nt	nt	?
O=C(Nc1ccn(CCCN2CCN(Cc3cccc4ccccc34)CC2)c(=O)n1)OCc1ccccc1	?	i	?	nt	nt	18µM
Cc1ccc2nc(Cl)c(/C=N/Nc3ccc(C(=O)O)cc3)cc2c1	i	i	i	16µM	?	i
CC1(C)N=C(N)N=C(N)N1c1ccc(CCCCc2ccccc2)cc1	?	0.731µM	?	nt	nt	i
COc1cccc(OC)c1OCCCc1c(C)n[nH]c1C	i	i	i	i	i	18µM
COc1cc2[nH]c3c(=O)n(CCN4CCCCC4)cnc3c2cc1OC	i	i	i	i	i	i
COC(=O)c1ccc(CNC(=O)Cn2cnc3c(NCc4ccccc4)ncnc32)cc1	i	i	?	i	i	i
O=C(N/N=C\c1ccccn1)C1c2ccccc2Oc2ccccc21	?	?	i	i	18.4µM	i
O=c1c2ccccc2nc(SCc2cccc(F)c2)n1C1CCCC1	i	i	i	18µM	i	?
NC(=O)CC[C@@H]1NC(=O)[C@H](Cc2ccc(O)cc2)NC(=O)c2cc([N+](=O)[O-])cc(F)c2OCC[C@@H](C(N)=O)NC1=O	i	i	i	i	i	i
CCN1CCN(C(=O)c2ccc(Sc3ccccc3Cl)c([N+](=O)[O-])c2)CC1	i	i	i	i	i	13µM
CC1=C(C#N)C(C)C2=C(CC(C)(C)CC2=O)N1 (configuration not stated)	i	i	i	i	i[9.22 µM]	i
CC(=O)Nc1ccc(-c2ccnc3c2CC(C)(C(=O)Nc2ccccc2)O3)cc1 (configuration not stated)	?	?	i	nt	nt	?
CN(C)CCCN(C(=O)c1cccs1)c1nc2ccc(F)cc2s1	nt	nt	i	nt	nt	?
Cc1cc(Br)ccc1OCCCCNCCO	i	i	i	i	i	i
CCC(Sc1nc2c(c(=O)[nH]1)CCC2)C(=O)Nc1cccc(OC)c1 (configuration not stated)	i	i	i	i	i	16µM
